Compound activity deposited in PubChem BioAssay by National Center for Advancing Translational Sciences (NCATS).
CCT chaperon mod – High-Throughput Screening for Modulators of Cytosolic Chaperonin Activity. AID 651819, 2012. activity change, % (concentration not given with the values), hits read low. purified chaperonin ATPase assay, HTRF ADP detection, 30 min. hit rate 0.3% among 360,000; in the data active = activity change below about -30%; also: % is scaled to controls: 0 for no effect and ±100 for the full control effect
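ATPase activity: ADP formed was measured by HTRF Transcreener (665/615 nm ratio) after 30 min at 37 deg C with 10 uM ATP. Compounds screened at one 76 uM concentration against 40 or 20 nM TRiC in Tris pH 7.4/KCl/MgCl2/DTT buffer.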
aSyn yeast inh – qHTS of alpha-syn Inhibitors; hit rate 0.14% among 370,000; AID 652106, 2013; Potency, µM (highest dose often 46.1 µM), for inactives: at the highest dose growth rescue (activation), most hits filed as activators; Yeast expressing alpha-synuclein, growth rescue, BacTiter-Glo, 24 h; also: potency is read from the fitted curve at half-maximal effect; % of control where 0% means no effect; nearly all actives have a fitted effect of over 65% in size
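Rescue of yeast growth: cells expressing toxic alpha-synuclein, induced in galactose at OD600 0.02, incubated with compound 24 h at 30 C. ATP luminescence quantified growth; inhibitors of toxicity appear as activators.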
TDP43 rescue – qHTS of TDP-43 Inhibitors; TDP-43 expressing yeast growth rescue, BacTiter-Glo, 24 h; Potency, µM (top dose mostly 46.1 µM), for inactives: at the top dose growth rescue (activation), hits mostly activators; hit rate 1.8% among 410,000; also: potency is read from the fitted curve at half-maximal effect; % of control where 0% means no effect; nearly all actives have a fitted effect of over 50% in size
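Growth rescue of TDP-43-toxic yeast measured as ATP luminescence (BacTiter-Glo). Cells grown to mid-log in raffinose, induced in galactose at OD600=0.02, exposed to compound 24 hr at 30 deg C.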
MmCpn inh – Inhibitors of TCP-1 ring complex (TRiC) of Methanococcus maripaludis (MmCpn): qHTS; Chaperonin Mm-Cpn (Methanococcus maripaludis); purified Mm-Cpn ATPase, ADP Transcreener TR-FRET; Potency, µM (doses to about 76.9 µM), without a hit: at the highest dose activity, negative = inhibition, hits mostly inhibitors; hit rate 0.031% among 330,000; AID 504842, 2011; also: potency is read from the fitted curve at half-maximal effect; % is scaled to controls: 0 for no effect and ±100 for the full control effect; nearly all actives have a fitted effect of over 80% in size
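TR-FRET (320 nm excitation; 590 and 665 nm emission) reports ADP made from 10 uM ATP by 25 nM enzyme; compounds were preincubated 10 min, reaction run 30 min, both at 37°C.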
FUS suppressor – qHTS for Suppressors of FUS Proteinopathy: Primary screen using FUS-linked yeast assay. S. cerevisiae FUS-expressing, growth rescue, OD600, 24 h. Potency, µM (series often up to 76.6 µM), usual class: activators. hit rate 0.24% among 390,000. AID 1347120, 2019;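 also: potency is read from the fitted curve at half-maximal effect; plate controls were DMSO vehicle for no effect and reference control for full effect; nearly all actives have a fitted effect of over 55% in size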
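Cultures pregrown in 2.5% raffinose medium are shifted to minimal medium containing 2% galactose to express toxic FUS. Compounds are tested at several concentrations. After 24hr at 30C, growth is quantified at 600 nm absorbance.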
Abeta rescue – qHTS for compounds that reverse cellular toxicity of Amyloid beta (A-beta) peptide in yeast: Primary Screen | AID 1347071, 2019 | hit rate 0.063% among 410,000 | yeast expressing A-beta42, growth rescue, OD600, 48 h; response scale: 0% DMSO, 100% iron-clioquinol control | Potency, µM (series often up to 46.1 µM), hits mostly activators; also: potency is read from the fitted curve at half-maximal effect; nearly all actives have a fitted effect of over 55% in size
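Growth rescue measured by 600 nm absorbance after 48 h yeast culture at 30 C with compound. Values normalized between DMSO and an equimolar ferric chloride plus clioquinol control.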
Active calls of the source: *; i = inactive; ? = inconclusive; · = no result shown; ! = not active in a repeat; [ ] = another dose, or the depositor's remark. Shown are actives, neighbours in structure and some others; about 2.3% of the full set was active somewhere. Unless noted, calls follow the shape of the dose curve; as a rule, active = well fitted curve in the direction sought with a large enough effect; inconclusive = small, poorly fitted or top-dose-only effect, or another doubt; inactive = no such curve, though single readings can be large; an effect the other way counts as inactive or inconclusive.

SMILES	CCT chaperon mod	aSyn yeast inh	TDP43 rescue	MmCpn inh	FUS suppressor	Abeta rescue
Cc1ccc(CNS(=O)(=O)c2ccc(Br)s2)cc1	-3.3	14.5%	?	-1.4%	i	i
O=C(CSc1nc2ccccc2s1)c1cc2ccccc2o1	-62.9*	-1.1%	-1.8%	·	i	i
COc1ccc(NS(=O)(=O)c2ccc3oc4ccccc4c3c2)cn1	-3.2	22.4µM*	?	1.2%	i	i
Cc1ccc(-c2cc(C(F)F)nc(S(C)(=O)=O)n2)cc1	1.3	-11.2%	11.2µM*	-2.0%	i	i
Cc1ccc(NC(=O)N2CCc3c(sc4c3CCCC4)C2c2ccccc2)cc1F (configuration not stated)	·	·	-2.9%	·	i	i
CCOC(=O)c1c(/N=C/C2=C(O)CCCC2=O)sc(C)c1C	0.5	0.8%	-11.0%	-0.8%	i	i
O=c1[nH]cc(COCc2ccccc2)c(=O)[nH]1	0.0	0.6%	-0.6%	1.3%	i	i
CC(C)CNC(=O)OCc1cn(Cc2cccc(F)c2)nn1	·	·	·	·	i	·
Cc1ccc(O)c(C(=O)/C=C/c2ccc3c(c2)OCCCO3)c1	-4.7	-18.1%	14.1µM*	0.6%	i	i
COc1cccc(NC(=O)NC2CCCCN(Cc3ccccc3C)C2=O)c1 (configuration not stated)	·	·	·	·	i	·
Clc1ccc(C(c2ccccc2)c2c[nH]c3ccccc23)s1 (configuration not stated)	·	-36.0%	20µM*	·	i	i
CCOc1ccc(-n2c(SC/C=C/c3ccccc3)nnc2-c2cccs2)cc1	·	·	·	·	i	·
COC(=O)c1ccc(C2Nc3ccc(/C(C)=N/NC(=O)C(OC)c4ccccc4)cc3C3C=CCC32)cc1 (configuration not stated)	0.7	0.8%	-0.6%	1.0%	4.47µM*	i
CCN(CC)/[N+]([O-])=N/OCOC(=O)C(C)c1ccc2cc(OC(C)=O)ccc2c1 (configuration not stated)	·	-4.0%	·	·	·	·
Cc1nn(C)c(C(=O)N/N=C/c2cccc(Oc3ccccc3)c2)c1Br	-3.6	7.9%	4.47µM*	1.8%	i	i
COc1ccccc1NC(=O)Nc1nc(CC(=O)NCc2c(F)cccc2F)cs1	-0.7	-0.5%	22.5%	-1.5%	i	i
CCn1nccc1C(=O)Nc1ccc(Cl)cn1	0.7	0.6%	29.8%	-0.9%	i	i
CCC(C)(C)NC(=O)C(c1ccccn1)N(C(=O)c1csnn1)c1ccc(C)cc1 (configuration not stated)	-33.9*	17.0%	-15.3%[0.397 µM]	-0.7%	i	i
O=C1CC(c2ccccc2)=NO1	-0.4	15.8µM*	10µM*	·	i	i
COc1ccc(OC)c(C2=NS(=O)(=O)N(C)C(C(=O)Nc3ccc(F)cc3F)=C2)c1	-1.4	-2.4%	35.5µM*!	0.8%	i	i
COc1ccc(S[C@]2(C(=O)N3CCN(C(C)=O)CC3)CC(=O)N[C@@H]2c2ccc(OC)cc2)cc1	·	·	·	·	i	·
COc1ccc(NC(=O)C2CC(c3ccccc3Cl)=NO2)cc1 (configuration not stated)	-0.8	11.6%	11.2µM*	-0.2%	i	i
CC(=O)c1sc(-c2ccc(Cl)cc2)cc1N	0.6	-3.4%	?	-24.2%	i	i
Cn1c(=O)n(C)c2cc(N3CCCCC3)c(NC(=O)c3c(F)cccc3F)cc21	·	·	22.4%	·	i	i
CCCSc1nc2c(c(=O)n1CC)SC(C)C2 (configuration not stated)	-1.2	-9.9%	22.4µM*	1.3%	i	i
SMILES	CCT chaperon mod	aSyn yeast inh	TDP43 rescue	MmCpn inh	FUS suppressor	Abeta rescue
CCOC(=O)c1ccc(NC(=O)c2nn(C)c3c2COc2ccccc2-3)cc1	·	·	12.4%	·	i	i
Cc1cc(Sc2ncnc(N)c2[N+](=O)[O-])ncn1	-1.0	-7.6%	22.4µM*	-1.1%	i	i
CC(C)(C)c1ccc(S(=O)(=O)Nc2ccc(C(O)(C(F)(F)F)C(F)(F)F)cc2)cc1	-0.2	-25.0%	35.5µM*	·	?	?
Clc1ccc(-c2nn3c(-c4ccncc4)nnc3s2)c(Cl)c1	·	·	·	1.2%	·	·
O=C(CCl)NCc1cc(-c2ccc(Cl)cc2)no1	-0.9	-7.8%	10µM*	0.0%	i	i
COc1ccc(N/C(C)=C/C(=O)c2ccccc2)cc1	-1.4	-4.4%	16.6%	-9.9%	·	i
CCS(=O)(=O)N1CCC(C(=O)Nc2cccc(F)c2)CC1	-53.8*	1.1%	10.7%	-2.3%	i	i
Cc1cc(NC(=O)CSc2cc(Cl)ccc2Cl)n(-c2ccccc2)n1	-5.8	15.8%	12.6µM*	1.2%	i	i
CN(C(=O)Cn1ncc2c1-c1ccccc1OC2)c1ccc(Br)cc1	·	·	17.8µM*	·	i	i
CC(C)(C)c1ccc(C2Sc3ccccc3NC3=C2C(=O)c2ccccc23)cc1 (configuration not stated)	·	·	-1.3%	·	i	i
CC(=O)CC[C@@H]1CC[C@]2(CCCN(S(=O)(=O)c3ccccc3)C2)O1	·	·	·	·	i	·
Cc1ccc(Nc2c3c(nc4nncn24)CCC3)cc1	·	·	15.8µM*	·	i	i
Cn1cccc1C(=O)N1CCN(S(=O)(=O)c2ccc(Cl)s2)CC1	·	·	·	·	i	·
CC(C)NC(=O)N1CC(c2ccccc2)C(c2ccc(Cl)cc2)=N1 (configuration not stated)	-2.0	4.3%	25.0%	-1.8%	i	i
CN1CCc2nc(NC(=O)c3cccc(S(=O)(=O)N4CCc5ccccc54)c3)sc2C1	-35.1*	?	19.1%	-20.6%	i	i
Cc1ccccc1Nc1c(-c2cccc(N(C)C)c2)nc2ccc(Br)cn12	·	·	2.8%	·	i	i
S=c1[nH]nc(COc2ccc3ccccc3c2)o1	-3.5	-6.9%	11.2µM*	0.8%	i	i
